Potency and activity change, positive = activation data for 20 molecules are collected here from PubChem BioAssay AID1458 (National Center for Advancing Translational Sciences (NCATS), 2008).

Among all 210,000 compounds or so, about 5,900 (2.8%) were called active. Roughly 5% stayed inconclusive and do not appear here. Calls follow the shape of the dose curve; as a rule, active = well fitted activation curve with a large enough effect; inconclusive = small, poorly fitted or top-dose-only effect; inactive = no such curve, though single readings can be large or run the other way. Shown is part of a subset that was picked to be rich in actives. Entries that show only a call come without a potency.
Potency is read from the fitted curve at half-maximal effect.

A short description of this test: qHTS Assay for Enhancers of SMN2 Splice Variant Expression. Also: nearly all actives have a fitted effect of over 55% in size. To be noted: HEK293 SMN2-luciferase splicing reporter, luminescence, 30-36 h; series mostly up to 46.1 µM. The source says:
NIH Chemical Genomics Center [NCGC] NIH Molecular Libraries Probe Production centers Network [MLPCN] MLPCN Grant: R03 MH084179-01 Assay Submitter (PI): Elliot Androphy NCGC Assay Overview: Spinal muscular atrophy (SMA) is caused by insufficient levels of the survival motor neuron protein SMN. The SMN locus on chromosome 5q13 contains two inverted copies of SMN called SMN1 and SMN2 which are 99% identical at the amino acid level. SMN1 is a fully functional protein and SMN2 skips exon 7 90% of the time. Skipping of exon 7 produces non-functional protein product. 10% of the SMN2 protein includes exon 7 and is fully functional. In the SMA disease state, mutations in the SMN1 locus are the cause of the disease state. Because only 10% of SMN2 is of the fully functional form, it is not sufficient to overcome the deficiency produced by the loss of the SMN1 product. A therapy that either increase the amount of SMN2 product made or to increase the inclusion of exon 7 has been proposed for the treatment of SMA. We have designed an assay to identify small molecules that can increase the amount of functional SMN2 product by appending a luciferase reporter gene after the native SMN2 gene, such that inclusion of exon 7 in the expressed product places the luciferase sequence in frame, thus generating functional luciferase enzyme.
NCGC Assay Protocol Summary: This screen utilizes a luciferase reporter gene assay, combining the promoter and splicing based cassettes in tandem with the major portion of the native SMN2 cDNA, and then transfected into HEK293 cells. Compounds that increase luciferase signal presumably enhance expression of the functional SMN2 splice variant. Passaging media contained DMEM w/ glutamax (+phenol red) 10% FCS, 1x pen/strep, 200 ug/ml hygro, 1x sodium pyruvate. Assay media contained DMEM w/ glutamax (-phenol red) 10% FCS, 1x pen strep, 1x pyruvate Sequence, Parameter, Value, Description (1) Cells, […], 2000 cells/well, 1536 TC treated White solid bottom plate (2) Time, 10-12 hours, 37C 5% CO2 (3) Compound, 23 nl, MLSMR Library (4) Control Compound, 23 nL, Sodium butyrate st 4.5mM (final) conc (5) Time, 30-36 hours, 37C 5% CO2 (6) Reagent, 3 ul, One Glo (TM) from Promega (7) Time, 5-15 minutes, Room temp (8) Detector, Viewlux: luminescent read, 60 second integration, high speed 2x binning Keywords: Spinal muscular atrophy, SMA, SMN2, high throughput screening, MLSMR, MLPCN, NIH Roadmap, qHTS and NCGC
(Quantitative high-throughput screening tests each substance at several concentrations.)
As for `CC(C)Oc1ccc(NC(=O)c2cc3ccccc3o2)cc1`, the Potency is 2.51 µM (active).
For the molecule `COc1cccc(C(=O)Nc2ccc(-c3cc(C(F)(F)F)nn3-c3ccccc3)cc2)c1`, the Potency result was “inactive”.
Still for that read-out and setting: for `CCCCCCCCCc1ccc(OCCOCCOCCOCCOCCOCCOCCOCCOCCO)cc1` the value was “inactive”; for `c1ccc(Cc2nn3c(Cn4cnc5ccccc54)nnc3s2)cc1`, “inactive”; for `CC(C)(C)c1ccc(OC(=O)N2CCCCC2)cc1`, 12.6 µM (active).
Consider `Cn1c(=O)oc2cc(S(=O)(=O)N3CCC(C(=O)Nc4ccc(OC(F)(F)F)cc4)CC3)ccc21`, for which the Potency result is “inactive”.
On the same count and under the same terms, with `CC(=O)c1c(O)c(C)c(O)c(Cc2c(O)c3c(c(C(=O)/C=C/c4ccccc4)c2O)OC(C)(C)C=C3)c1O` the entry was “inactive”.
For `CC(C)=CCC[C@]1(C)[C@@H](CC=C(C)C)C[C@@]2(CC=C(C)C)C(=O)[C@]1(C(=O)C(C)C)C(=O)C(CC=C(C)C)=C2O`, the Potency result was “inactive”.
For `O=C(OCC1O[C@@H](OC(=O)c2cc(O)c(O)c(O)c2)[C@@H](OC(=O)c2cc(O)c(O)c(O)c2)[C@@H](OC(=O)c2cc(O)c(O)c(O)c2)[C@@H]1OC(=O)c1cc(O)c(O)c(O)c1)c1cc(O)c(O)c(O)c1` (stereo not given in full), the Potency result is “inactive”.
The same measure, in the same setting: with `N#CC(C#N)=Cc1cc(O)c(O)c([N+](=O)[O-])c1` the entry was “inactive”; with `O=C(OCC(=O)c1cccs1)C1=COCCO1`, 14.1 µM (active).
Still for that read-out and setting: with `O=C(Nc1cccc(F)c1)N1CC[C@@]2(CCCN(C(=O)Oc3ccccc3)C2)C1` the entry was “inactive”.
As for `CC[C@]1([C@H]2O[C@@H]([C@@H]3O[C@](O)(CO)[C@@H](C)C[C@H]3C)C[C@H]2C)CC[C@@H]([C@]2(C)CC[C@@]3(C[C@@H](O)[C@@H](C)[C@@H]([C@H](C)[C@H](OC)[C@H](C)C(=O)O)O3)O2)O1`, the Potency entry is “inactive”.
Turning to `Cc1ncoc1C(=O)NCCC(c1ccccc1)c1ccccc1`, the Potency result is “inactive”.
On the same count and under the same terms, with `CC(=O)Oc1ccccc1C(=O)Nc1ncc([N+](=O)[O-])s1` the figure was 12.6 µM (active); with `CC(C)(C)C(O)(CCc1ccc(Cl)cc1)Cn1cncn1` (stereo not given), “inactive”; with `CO[C@@H]1C[C@@H](C[C@H]2CC[C@H](C)[C@@H]([C@@H](C)C(=O)O)O2)O[C@]2(O[C@](C)([C@H]3CC[C@@](C)(C4OC([C@H]5O[C@@](O)(CO)[C@H](C)C[C@@H]5C)C[C@@H]4C)O3)C[C@H]2C)[C@@H]1C` (stereo not given in full), “inactive”.
On to `NCC[Se][Se]CCN`, for which the activity change, positive = activation is -13.3% [at 9.22 µM] (inactive).
Regarding `C[N+](C)(C)CCOP(=O)([O-])OC[C@H](O)CO`, the Potency result was “inactive”.
Same read-out and setting: for `O=C(Nc1cccc(OC(=O)N2CCCCC2)c1)N1CCOCC1` the value was “inactive”.
